# From the supplement of paper PMC8728848
# The full list was thinned out, with the strongest signals kept by preference.
# What was measured:
# Test in all cases: glycan array binding signal (z-score within array); higher = stronger binding
# Settings in all cases: glycan notation: IUPAC condensed, linker removed; mutation: R186I
# [1] = biological target: Neu5Ac(a2-6)Gal(b1-4)GlcNAc(b1-3)Gal(b1-4)GlcNAc(b1-3)Gal(b1-4)GlcNAc
# In short: (§1)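 From the Consortium for Functional Glycomics database, 3228 arrays were curated, keeping only those whose protein sequence was available. Binding is given as a within-array Z-score averaged across arrays sharing a protein sequence and across linkers. Negative Z-scores can be read as non-binding.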
# [2] = biological target: Neu5Ac9Ac(a2-6)Gal(b1-4)GlcNAc
# In short: as §1
# [3] = biological target: Neu5Gc(a2-3)Gal(b1-4)GlcNAc
# In short: as §1
# [4] = biological target: Neu5Gc(a2-3)Gal(b1-4)[Fuc(a1-3)]GlcNAc
# In short: as §1
binder,measurement,setting,value
"Gal 3 (Homo sapiens), P17931 (protein) MADNFSLHDALSGSGNPNPQGWPGAWGNQPAGAGGYPGASYPGAYPGQAPPGAYPGQAPPGAYHGAPGAYPGAPAPGVYPGPPSGPGAYPSSGQPSAPGAYPATGPYGAPAGPLIVPYNLPLPGGVVPRMLITILGTVKPNANILDFQRGNDVAFHFNPRFNENNRRVIVCNTKLDNNWGREEIQSVFPFESGKPFKIQVLVEPDHFKVAVNDAHLLQYNHRVKKLNEISKLGISGDIDLTSASYTMI",glycan array binding signal (z-score),[1],-0.107
same,glycan array binding signal (z-score),[2],-0.185
same,glycan array binding signal (z-score),[3],-0.157
same,glycan array binding signal (z-score),[4],-0.165
